Measured values published in PubChem BioAssay AID488841 (Sanford-Burnham Center for Chemical Genomics, 2010).
Screen size: about 1,400 compounds; about 380 (27%) were called active.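 How the source made its calls: active means mean inhibition above 50% across duplicate retests at 10 µM; inactive means the rest.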 This is one part of the list.

Test: inhibition of NALP1/ASC/caspase-1 reporter signal in yeast, confirmation, NALP1 inhibitor project, S. cerevisiae, luminescence, single concentration (AID 488841);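 further: plate controls were DMSO in galactose medium for no effect and cells in plain SD medium for full effect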
Settings: S. cerevisiae NALP1/ASC/Caspase-1 reporter, beta-gal luminescence; at 10 µM; stronger effect = higher value

Structure (SMILES)	inhibition
O=C(O)C1CCN(C(=O)c2csc(-c3ccc4c(c3)CCO4)n2)CC1	22.9% (inactive)
COc1ccc(Cl)cc1C(=O)O/N=C(\N)c1ccc(Cl)cc1	35.3% (inactive)
O=C(CN1CCCCC1)Nc1cccc(Oc2ccccc2)c1	25.9% (inactive)
c1ccc(Nc2ccccn2)cc1	27.3% (inactive)
Cc1cc(C(C)(C)C)cc(C)c1S(=O)(=O)N1CC(=O)Nc2ccccc21	38.6% (inactive)
O=P(CCCCCCCCCP(=O)(c1ccccc1)c1ccccc1)(c1ccccc1)c1ccccc1	39% (inactive)
CC(C)CC(=O)N1CCN(S(=O)(=O)c2ccccc2)CC1	24.9% (inactive)
O=S(=O)(N1CCCCC1)N1CCN(c2ccc(F)cc2)CC1	29.6% (inactive)
CCOC(=O)c1sc(=S)n(-c2ccc(OC)cc2)c1C	38.4% (inactive)
COc1ccccc1C(C[N+](=O)[O-])c1c(N)n(C)c(=O)n(C)c1=O (centres undefined)	93.7% (active)
CCC1(CC)Cc2ccccc2C(Nc2c(C)n(C)n(-c3ccccc3)c2=O)=N1	21.4% (inactive)
O=c1cc(CSc2ccc(Cl)cc2)[nH]c2[nH]n(-c3ccccc3)c(=O)c12	29.9% (inactive)
COc1cc2c(cc1NC(=S)Nc1ccccc1C)oc1ccccc12	26.9% (inactive)
C=C(C)C1CC=C(C)/C(=N/NC(=O)c2ccoc2C)C1 (centres undefined)	27.2% (inactive)
O=C(c1ccc(S(=O)(=O)c2ccccc2)cc1)N1CCCCCC1	32.5% (inactive)
O=C(OC1CCOC1=O)c1cc(-c2ccc(Br)cc2)nc2ccccc12 (centres undefined)	21% (inactive)
CC1(C)Cc2c(c(N3CCOCC3)nc3sc4c(NCCN5CCOCC5)nnnc4c23)CS1	27.2% (inactive)
CCOC(=O)c1c(C)[nH]c2c1-c1ccccc1C(=O)C2=O	25.1% (inactive)
CC1(O)N(Cc2ccccc2)C(=O)OC12CCCCC2 (centres undefined)	29.2% (inactive)
CSc1ccc(/C=C/C(=O)c2ccc(NC(C)=O)cc2)cc1	51% (active)
COc1cc(/C=C/C(=O)Nc2ccc(C)cc2)cc(OC)c1OC	33.6% (inactive)
CC1=C(OC(=O)c2ccc(Br)cc2)C(C)(C)C(c2ccccc2)OC1=O (centres undefined)	24.7% (inactive)
Cc1ccc(NC(=O)CSC2=Nc3ccccc3C3CC=NN23)c(C)c1 (centres undefined)	41.9% (inactive)
CSc1ccc(C(=O)C2CCCN(C(=O)c3ccc4c(c3)no[n+]4[O-])C2)cc1 (centres undefined)	18.6% (inactive)
O=C(/C=C/c1ccccc1Cl)c1ccc[nH]1	73% (active)

Structure (SMILES)	inhibition
CCOc1ccc(C(=O)C(CCC(CN(C)C)C(=O)c2ccc(OCC)cc2)CN(C)C)cc1 (centres undefined)	73% (active)
CSCCNC(C)=O	15% (inactive)
CC1=CCC2C(=O)N(Cc3ccccc3)C(=O)C2C1 (centres undefined)	24.9% (inactive)
Cc1cc(N/N=C/c2ccccc2Cl)nc(NCc2ccccc2)n1	43.6% (inactive)
N#CC(C#N)=C1C=CC=CN1/C(=C\c1ccccc1Cl)C(=O)c1ccccc1	5.75% (inactive)
Cc1ccc(Oc2ccccc2/C=N/O)cc1	42.1% (inactive)
CN(C)CCN(Cc1ccccc1)c1nccc(N(C)C)c1C#N	25.1% (inactive)
Cc1ccccc1OCCCSc1nc2ccccc2[nH]1	63% (active)
CCC(C)(C)NCC(=O)Nc1ccc(OC(F)(F)F)cc1	36.4% (inactive)
CSc1nc(C)cc(OCCO)n1	27.2% (inactive)
CNc1nc(SCc2ccc(C)cc2)nc2c1CCCC2	98.8% (active)
O=[N+]([O-])c1cc(C(F)(F)F)ccc1NCCc1c[nH]c2ccc(O)cc12	51.8% (active)
CCOc1ccc(C2N(c3ccc(F)cc3)C(=O)C3CCCN32)cc1 (centres undefined)	16.4% (inactive)
C=CCNCCCCOc1ccc(Br)cc1C	41.7% (inactive)
COc1ccccc1N1CCN(CCCCOc2cccc3ccccc23)CC1	62.8% (active)
Clc1ccc(Nc2ccc(NCc3ccccc3)nn2)cc1	75.7% (active)
Cc1sc2nc(SCC(=O)NCc3ccco3)n(Cc3ccccc3)c(=O)c2c1C	24.6% (inactive)
O=C(Nc1cccc(O)c1)c1cc(-c2ccco2)on1	74.8% (active)
COc1ccc(C(=O)/C=C/Nc2ccc([N+](=O)[O-])cc2C)c(OC)c1	4.95% (inactive)
Cc1cccc(NC(=O)c2ccc(C3SCC(=O)N3CCc3ccccc3)cc2)c1C (centres undefined)	48.8% (inactive)
CN(C)c1ccc(NC(=O)COC(=O)c2cc(Cl)ccc2[N+](=O)[O-])cc1	62.9% (active)
CCc1ccc(S(=O)(=O)/N=C2/C=C(Sc3ncn[nH]3)C(=O)c3ccccc32)cc1	86.3% (active)
CC(C)c1ccc(N2C(=O)CC(Sc3ncn[nH]3)C2=O)cc1 (centres undefined)	48.5% (inactive)
Cc1ccc(/C(N)=N/OC(=O)c2ccc(Cl)cc2Cl)cc1	36% (inactive)
